This is one part of the list. Unmarked numbers belong to inactive results. The rule behind the calls is not given here. Bounds are passed on as bounds.

The nature of the experiment: spectral interference with molecular beacon fluorescence, dose response, artefact control for DNMT1 inhibitor project, biochemical, fluorescent molecular beacon (AID 602382). As to conditions: spectral interference counter-screen.
As to `O=C(CSc1nc2ccccc2c(=O)[nH]1)Nc1nc(-c2ccc(Br)cc2)cs1`, the IC50 – broadly, the midpoint of a concentration-inhibition curve – was greater than 99 µM.
Turning to `COc1ccc(Cc2nnc(NC(=O)Cc3cccs3)s2)cc1`, the IC50 was greater than 99 µM.
To `NC(CSC(c1ccccc1)(c1ccccc1)c1ccc(-c2ccccc2)cc1)C(=O)O` (stereo not given) belongs greater than 99 µM.
The result for `Cc1ccc(/C=C/C(=O)Nc2ccc([N+](=O)[O-])c(NC(=O)/C=C/c3ccc(C)o3)c2)o1` reads greater than 99 µM; that for `COc1ccc(C(=O)/C=C/c2ccc(-c3ccccc3)cc2)cc1CSCC(=O)O`, greater than 99 µM.
Regarding `COc1ccc(Br)cc1/C=N/Nc1ccc(S(=O)(=O)Nc2ccccc2C(=O)O)cc1[N+](=O)[O-]`, the IC50 is greater than 99 µM.
Turning to `CCOC(=O)C(NC(=O)CC(C)C)(Nc1sc2c(c1C(N)=O)CCCC2)C(F)(F)F` (stereo not given), the IC50 was greater than 99 µM.
Regarding `Cc1ccccc1NC(=O)CN1C(=O)N/C(=C\c2cccn2-c2cccc(C(=O)O)c2)C1=O`, the IC50 is greater than 99 µM.
As to `O=C(Oc1ccc(-c2nc(-c3ccccn3)no2)cc1)c1ccccc1`, the IC50 is greater than 99 µM.
Consider `O=C(COc1ccc(/C=N/NC(=O)c2ccc(O)cc2)cc1)Nc1ccc([N+](=O)[O-])cc1`, for which the IC50 is greater than 99 µM.

The values above are taken from PubChem BioAssay AID602382 (Sanford-Burnham Center for Chemical Genomics, 2012).
